Compounds with a hit are over-represented: about 4.1% of the library has one in this group of screens.
DAX1 inh-1 = DAX1 (NR0B1) inhibitors on StAR promoter, primary screen, cell-based, luminescence, SF-1 (NR5A1), full-length DAX-1. HEK293T StAR-luciferase reporter, SF-1/DAX-1 repression relief. inhibition, % at 6.8 µM. 1.1% of 370,000 active. AID 652010, 2013;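 active = inhibition above the mean over all tested compounds plus 3 SD, cut at about 3.6% in these data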;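 note: 0% = DAX-1 cells with DMSO and 100% = cells lacking DAX-1 with DMSO; higher inhibition means more luminescence from relief of DAX-1 repression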
hcDAF-12 act = H. contortus DAF-12 nuclear receptor activators, primary screen, cell-based, luminescence, HEK293, lit1-tk-luc reporter; activation, % at 6.8 µM; HEK293 hcDAF-12 lit1-tk-luc reporter; 0% DMSO, 100% Δ7-dafachronic acid; 1.4% of 370,000 active;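 active = activation above the mean of all tested compounds plus 3 SD, cut at about 5.5% in these data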;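 note: 100% = response to 3 µM Δ7-dafachronic acid high control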
hgDAF-12 ag = H. glycines DAF-12 receptor agonists, primary screen, cell-based, luminescence, HEK293, GAL4 fusion, UAS-luciferase. Nuclear hormone receptor DAF-12 (Heterodera glycines), GAL4 fusion. HEK293 GAL4-hgDAF12 UAS-luciferase reporter, agonist luminescence; normalized to butyrate control. activation, % at 6.8 µM. 1.8% of 370,000 active. AID 687014, 2013;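 active = activation above a cutoff set at the mean of all screened compounds plus 3 SD, cut at about 10% in these data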;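 note: 0% = DMSO wells and 100% = sodium butyrate wells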
DAX1 inh-2 = DAX1 (NR0B1) inhibitors, primary screen, cell-based, HEK293, Gal4-DAX1, luciferase luminescence; inhibition, % at 6.75 µM; 0.99% of 340,000 active; HEK293 Gal4-DAX1 luciferase reporter; Nuclear receptor subfamily 0 group B member 1 (Homo sapiens), P51843; AID 504766, 2011;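 active = inhibition above the mean over all tested compounds plus 3 SD, cut at about 4.2% in these data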;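 note: 0% = DAX1-transfected cells with DMSO and 100% = empty-vector control cells with DMSO; inhibition shows as a rise in luminescence from relieved DAX1 repression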
Target sequence (P51843 207-470 limits assumed): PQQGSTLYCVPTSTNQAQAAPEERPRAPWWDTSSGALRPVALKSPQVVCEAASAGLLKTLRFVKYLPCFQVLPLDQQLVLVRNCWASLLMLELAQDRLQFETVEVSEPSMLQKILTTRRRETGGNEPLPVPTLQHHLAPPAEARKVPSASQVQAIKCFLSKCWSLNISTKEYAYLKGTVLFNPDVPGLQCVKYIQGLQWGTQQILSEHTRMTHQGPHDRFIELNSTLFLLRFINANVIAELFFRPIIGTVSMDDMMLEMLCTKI
ssDAF-12 act = S. stercoralis DAF-12 nuclear receptor activators, primary screen, cell-based, luminescence, HEK293, GRIP1 co-expression, lit1-tk-luc; activation, % at 6.8 µM; Nuclear hormone receptor DAF-12 (Strongyloides stercoralis); 1% of 370,000 active; HEK293 ssDAF-12/GRIP1 lit1-tk-luc reporter; % of 3 µM dafachronic acid response;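 active = activation above the mean over all tested compounds plus 3 SD, cut at about 0.9% in these data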;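 note: 0% = DMSO-only wells and 100% = 3 µM delta7-dafachronic acid wells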
* marks the source's active call; other numbers are inactive results; nt = not tested or not shown.

SMILES | DAX1 inh-1 | hcDAF-12 act | hgDAF-12 ag | DAX1 inh-2 | ssDAF-12 act
CCN(CC)CCn1c(NCc2ccc(C)o2)nc2ccccc21 | 0 | -1 | -2 | 0 | -1
COc1ccccc1C(=O)NCCC(=O)Nc1ccc(C)cn1 | 3 | 5.7* | 1 | 0 | 0
CC(C)Oc1ccc(C2NC(=O)c3ccccc3O2)cc1 (stereo not given) | 0 | 0 | -1 | 4.4* | 0
O=C(CN1C(=O)c2ccccc2S1(=O)=O)NC1CCCCCC1 | 0 | 1 | 13* | 6.2* | -1
CC(C)CN1C(=O)C[C@]2(C(=O)N(C)c3ccc(NC(=O)c4cc(F)ccc4F)cc32)C1c1ccccc1 (stereo not given in full) | -1 | 3 | 1 | nt | -1
CCOC(=O)C(=O)N(CC)C1CCS(=O)(=O)C1 (stereo not given) | 0 | 5 | -1 | 0 | 1.2*
COc1ccc(-c2cc(-c3ccc(Cl)cc3)n[nH]2)c(O)c1 | 2 | 5 | 11* | 5.4* | 0
C/C(=N\NS(=O)(=O)c1ccc([N+](=O)[O-])cc1)c1ccc(NC(=O)c2ccco2)cc1 | 4.3* | 0 | 12* | 2 | -1
Cc1ccccc1-c1cc2c(c3c1ccn3C)C1CCC2O1 (stereo not given) | 3.8* | 1 | 0 | nt | -1
C=CCCC1CN(Cc2ccc(OC)cc2)S(=O)(=O)c2c(F)cccc2O1 (stereo not given) | 3 | 0 | 6 | nt | -1
O=C(N/N=C/c1ccc[nH]1)c1ccc2c(c1)OCO2 | 0 | 1 | 11* | 0 | -1
CC12C=CC(C)(C3C(=O)NC(=O)C31)C1C3C(=O)NC(=O)C3C12 (stereo not given) | 1 | 0 | 1 | nt | -1
O=c1cc(-c2ccc(O)cc2)oc2ccccc12 | 3 | 1 | 9 | 3 | -1
COCc1cc(C)nc2sc(C(=O)Nc3cccc(OC)c3)c(N)c12 | 1 | 6 | 10* | 4.9* | 0
COc1cc(/C=N/NC(=O)c2ccccc2)ccc1O | 1 | 4 | 5 | 5.9* | -1
Cc1cc(N2CCOCC2)ccc1/C=C1\SC(=O)N(C(C)C)C1=O | 0 | 0 | 4 | 5.6* | -2
CCC(C)c1ccc(NC(=O)CSc2nnc(-c3cccc(C)c3)n2C)cc1 (stereo not given) | -1 | -2 | -1 | nt | -2
CC(C)(C)c1ccc(C(=O)/C(C#N)=C/c2cccs2)cc1 | 0 | 0 | 0 | 4.6* | -2
Nc1c(C(=O)Nc2ccc(Cl)cc2)sc2nc(N3CCOCC3)c3c(c12)CCCC3 | 0 | -2 | 1 | 0 | -1
O=C(Cn1c(=O)[nH]c2ccsc2c1=O)NC1CCCCCC1 | 1 | 0 | 3 | 7.3* | -2
COc1ccc(-c2cnc3ccccc3n2)cc1NC(=O)CNC(=O)c1ccccc1 | 3 | 2 | 6 | 1 | 1.2*
CN1C(=O)C[C@@](C#N)(C(=O)N2CCCC2)[C@H]1c1ccccc1 | 0 | -1 | 2 | nt | -1
CCCCNC(=O)NCC1CCN(Cc2ccc(OC)cc2)CC1 | 0 | -1 | -1 | nt | -2
O=C1CSc2ccccc2N1Cc1ccc(F)cc1 | 0 | 3 | 2 | 1 | 1.4*
Cc1cc2nc(CSc3ccc(Cl)cc3)cc(=O)n2[nH]1 | -1 | -2 | -3 | 11* | -1
SMILES | DAX1 inh-1 | hcDAF-12 act | hgDAF-12 ag | DAX1 inh-2 | ssDAF-12 act
Cc1c(S(=O)(=O)Nc2ccc3c(c2)OCCO3)c(=O)n(C)c(=O)n1C | 1 | 1 | -2 | 1 | -1
Cc1ccc2nc(-c3ccc(-c4ccccn4)s3)cn2c1 | 1 | 4 | 12* | 4 | 0
COC(=O)[C@]12C[C@H](CC(=O)N3CCN(C(=O)C4CC4)CC3)C(=O)N(Cc3ccccc3)C1=C[C@H](C(C)C)O[C@@H]2C1CC1 | 2 | 0 | -2 | nt | -1
O=C(Nc1ccc(N2CCOCC2)c(Cl)c1)c1c(F)c(F)c(F)c(F)c1F | 0 | 0 | 4 | 1 | -1
O=C(O)CCc1c(C(=O)O)[nH]c2ccccc12 | 0 | 0 | -2 | -1 | -1
COc1cccc(NC(=S)NC(=O)Cc2ccccc2)c1 | 0 | 0 | 1 | 5.6* | -1
Cc1ccc(C2=CCN(C)C(=O)N2c2ccc(Br)cc2)cc1 | 0 | 1 | 9 | nt | -1
O=C(Nc1cccc(F)c1)/C(=C\c1ccco1)NC(=O)c1cccs1 | 1 | 0 | 2 | 2 | -1
Fc1ccc(N2C(=S)SC(=Nc3ccccc3)C2=Nc2ccccc2)cc1 | 1 | 4 | 7 | 2 | -1
O=C(Nc1ccccc1)OCCOc1ccccc1 | 1 | 2 | 12* | 3 | -1
CCCc1cc(C(=O)Nc2cccc(C(C)=O)c2)no1 | 1 | 5.9* | 4 | 3 | 1
CN1C(=O)C(=O)N2C(=C[C@]3(c4c[nH]c5ccccc45)c4ccccc4N[C@H]23)C1=O | nt | 4 | 2 | nt | 0
CCOC(=O)c1nn(-c2ccc(C)c(C)c2)cc1O | 3 | 5 | 13* | 2 | -1
O=[N+]([O-])c1cccc(NCCCN2CCC(C(O)(c3ccccc3)c3ccccc3)CC2)c1 | 0 | 1 | 1 | nt | -1
COc1cccc(NC(=O)C2=COCCO2)c1 | 3.7* | 4 | 2 | 3 | -1
Cc1ccc2c(c1)C(N1CCCC1=O)CC(c1ccco1)N2 (stereo not given) | 3 | 5.7* | 11* | 1 | 0
Cn1c2ccccc2n2c(=O)cc(-c3ccccc3)c(C#N)c12 | 0 | 0 | 4 | 5.4* | -1
COc1ccc(N(C(=O)c2cccc([N+](=O)[O-])c2)S(=O)(=O)c2cccs2)cc1 | -1 | 0 | -1 | 5.1* | -1
O=c1cc(N2CCc3ccccc32)[nH]c(=O)n1Cc1ccc(F)cc1 | 0 | 5.8* | 0 | 0 | 0
COc1ccc(-c2cc(CS(=O)(=O)c3ccccc3)on2)cc1 | 3 | 1 | 13* | 4.5* | -1
N#Cc1ccc(/C=C2\CC3(OC(=O)c4ccccc4)CCCN2C3)cc1 (stereo not given) | 0 | -2 | -2 | nt | -1
N/C(=N\OC(=O)c1ccccc1[N+](=O)[O-])c1ccccn1 | 1 | 3 | 10* | 0 | 1
COC(=O)C1=CN(c2ccc(C(C)(C)C)cc2)C(N)=C(C#N)C1c1ccccc1F (stereo not given) | 0 | -1 | 4 | nt | -1
